Screens (PubChem BioAssay)
This is one part of a sample in which hits are shown more often than they occur.
L3MBTL1 block: qHTS Assay for the Inhibitors of L3MBTL1. Lethal(3)malignant brain tumor-like protein 1 (Homo sapiens), Q9Y468. Potency, µM (top dose mostly 57.1 µM), for inactives: at the top dose activity, negative = inhibition, most hits filed as inhibitors. AlphaScreen L3MBTL1–H3K9me1 peptide binding. 0.66% of 230,000 active; note: nearly all actives have a fitted effect of over 60% in size
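Read-out is AlphaScreen signal from streptavidin donor and nickel chelate acceptor beads (10 ug/mL final each) bridging L3MBTL1 (50 nM) and biotinylated K9-monomethylated H3(1-15) peptide (75 nM), after 30 min compound exposure at room temperature.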
APE1 inh: qHTS Assay for Inhibitors of the Human Apurinic/apyrimidinic Endonuclease 1 (APE1); AID 2517, 2012; recombinant APE1, TAMRA/BHQ-2 abasic DNA cleavage fluorescence; DNA repair nuclease/redox regulator APEX1 (Homo sapiens), P27695; 0.35% of 350,000 active; Potency, µM (titrated, usually from 65.8 µM), for the others: at the highest dose activity change, negative = inhibition, most hits filed as inhibitors;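 note: plate controls were vehicle for no effect and reference inhibitor for full effect; nearly all actives have a fitted effect of over 55% in size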
Target sequence (P27695 whole entry, looked up): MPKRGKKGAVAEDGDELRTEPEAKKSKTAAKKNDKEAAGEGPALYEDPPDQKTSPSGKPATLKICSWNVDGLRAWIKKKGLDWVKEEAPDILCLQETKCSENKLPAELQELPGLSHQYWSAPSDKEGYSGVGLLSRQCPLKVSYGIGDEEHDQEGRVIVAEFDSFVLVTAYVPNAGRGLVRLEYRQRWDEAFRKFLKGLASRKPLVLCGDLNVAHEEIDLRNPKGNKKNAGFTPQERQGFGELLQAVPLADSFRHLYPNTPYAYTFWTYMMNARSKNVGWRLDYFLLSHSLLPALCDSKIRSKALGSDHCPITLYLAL
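Readout is kinetic fluorescence (ex 525, em 598 nm) from cleavage of 50 nM TAMRA/BHQ-2 THF abasic duplex by 0.75 nM APE1, compound added 15 min beforehand at RT.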
RECQ1 inh-1: qHTS Assay for Inhibitors of RecQ-Like Dna Helicase 1 (RECQ1); Potency, µM (top dose mostly 57.3 µM), inactives show at the top dose activity, negative = inhibition, most hits filed as inhibitors; AID 2549, 2010; ATP-dependent DNA helicase Q1 (Homo sapiens), P46063; RECQ1 DNA unwinding, red fluorescence kinetic read; 0.54% of 240,000 active;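 note: plate controls were vehicle for no effect and no enzyme for full effect; nearly all actives have a fitted effect of over 30% in size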
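50 nM RECQ1T1 preincubated 15 min with compound in Tris pH 8.0 buffer with MgCl2, DTT, Tween-20 and 2.5 ug/ml poly(dI-dC); started with 200 nM TAMRA/BHQ-2 forked duplex and 2 mM ATP. Unwinding read as fluorescence (525/598 nm), two reads 2 h apart.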
BLM helicase inh: qHTS Assay for Inhibitors of Bloom's syndrome helicase (BLM) | 0.2% of 350,000 active | Potency, µM (series often up to 56.1 µM), without a hit: at the top dose activity change, negative = inhibition, hits mostly inhibitors | RecQ-like DNA helicase BLM (Homo sapiens), P54132 | recombinant BLM DNA unwinding, fluorescence dequenching | AID 2528, 2010;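 note: plate controls were vehicle for no effect and no enzyme for full effect; nearly all actives have a fitted effect of over 35% in size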
JMJD2E inh: qHTS Assay for Inhibitors of Human Jumonji Domain Containing 2E (JMJD2E) | JMJD2E catalytic domain, FDH-coupled NADH fluorescence (FDH is formaldehyde dehydrogenase) | 1.6% of 230,000 active | Lysine-specific demethylase 4E (Homo sapiens), B2RXH2 | AID 2147, 2009 | Potency, µM (series often up to 57.1 µM), for inactives: at the highest dose activity change, negative = inhibition, most hits filed as inhibitors; active = well fitted inhibition curve with a large enough effect, not every such curve was filed as active; inconclusive = small, poorly fitted or top-dose-only effect, or another doubt; inactive = no such curve, though single readings can be large or run the other way;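 note: 0% = wells with enzyme and -100% = buffer wells without enzyme; nearly all actives have a fitted effect of over 50% in size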
Target sequence (B2RXH2 1-337 limits assumed): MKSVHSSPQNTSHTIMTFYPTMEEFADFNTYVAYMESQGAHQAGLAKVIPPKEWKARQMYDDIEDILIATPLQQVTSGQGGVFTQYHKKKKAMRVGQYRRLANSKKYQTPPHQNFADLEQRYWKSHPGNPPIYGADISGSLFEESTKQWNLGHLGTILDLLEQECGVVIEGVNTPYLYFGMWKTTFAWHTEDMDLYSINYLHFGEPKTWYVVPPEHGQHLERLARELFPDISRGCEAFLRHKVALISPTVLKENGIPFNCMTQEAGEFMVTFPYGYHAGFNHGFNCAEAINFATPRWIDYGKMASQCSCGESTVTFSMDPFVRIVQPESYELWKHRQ
TDP1 block: qHTS Assay for Inhibitors of Tyrosyl-DNA Phosphodiesterase (TDP1); Potency, µM (top dose mostly 130 µM), inactives show at the top dose activity change, negative = inhibition, hits mostly inhibitors; recombinant TDP1, AlphaScreen DNA substrate cleavage; 0.28% of 350,000 active; note: nearly all actives have a fitted effect of over 40% in size
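Signal: AlphaScreen proximity between streptavidin donor and anti-FITC acceptor beads on intact substrate. Reaction: Tdp1 1 nM, substrate 15 nM final, 5 min RT after 15 min compound preincubation.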
RECQ1 conf: Confirmation qHTS Assay for Inhibitors of RecQ-Like Dna Helicase 1 (RECQ1); shares compounds with RECQ1 inh-1; AID 2708, 2010; 28% of 610 active; RECQ1 helicase DNA unwinding, fluorescence; Potency, µM (top dose mostly 229 µM), for inactives: at the top dose activity change, negative = inhibition, actives largely listed as inhibitors; note: nearly all actives have a fitted effect of over 45% in size
ADP FP counter: Counterscreen for RECQ1 Inhibitors: ADP Fluorescence Polarization Displacement Assay; 27% of 530 active; AID 2711, 2010; Potency, µM (doses to about 228 µM), inactives show top-dose activity change, negative = inhibition, actives largely listed as inhibitors; ADP fluorescence polarization displacement counterscreen; shares compounds with RECQ1 inh-1; note: nearly all actives have a fitted effect of over 45% in size
RECQ1 inh-2: Confirmation qHTS Assay for Inhibitors of RecQ-Like Dna Helicase 1 (RECQ1) - Round 2 Cherry Picks; Potency, µM (highest dose often 119 µM), without a hit: at the highest dose activity, negative = inhibition, usual class: inhibitors; shares compounds with RECQ1 inh-1; 15% of 1,100 active; AID 504841, 2011; recombinant RECQ1 DNA unwinding, red fluorescence; note: nearly all actives have a fitted effect of over 50% in size
Starred values were filed as active, the others as inactive; [ ] = remark or other dose. Unless noted, calls come from the whole dose curve; as a rule, active = well fitted curve in the direction sought with a large enough effect; inconclusive = small, poorly fitted or top-dose-only effect, or another doubt; inactive = no such curve, though single readings can be large; an effect the other way counts as inactive or inconclusive. Unless noted, % is set by controls: 0 for no effect and ±100 for the full control effect; potency is the fitted concentration of half-maximal effect.

Screening O=C(c1ccc2c(=O)n(CCc3ccccc3)c(=O)[nH]c2c1)N1CCN(c2ccccc2)CC1 returned APE1 inh 14.1%, BLM helicase inh -4.8% and TDP1 block 13.1%.
For O=C(O)c1cccc(N2C(=O)/C(=C/c3ccc(SCc4ccc(Cl)cc4)o3)SC2=S)c1 the results were L3MBTL1 block 3.55µM*, APE1 inh 10µM*, RECQ1 inh-1 22.4µM*, BLM helicase inh 113.0%, JMJD2E inh 22.4µM* and RECQ1 conf -86.7%[114 µM].
For O=C(c1ccc(Nc2nccc(-c3cc4ccccc4s3)n2)cc1)N1CCC(N2CCCC2)CC1 the results were APE1 inh -7.4%, RECQ1 inh-1 inconclusive, BLM helicase inh inconclusive, TDP1 block 18.7% and RECQ1 inh-2 25.1µM*.
`COc1ccc(NS(=O)(=O)c2cccc(NC(=O)c3ccc(S(=O)(=O)N4CCCCCC4)cc3)c2)cc1` gave L3MBTL1 block -1.7%, APE1 inh -4.1%, RECQ1 inh-1 -14.3%, BLM helicase inh -3.4%, JMJD2E inh 12.9%, TDP1 block 3.5%, RECQ1 conf -2.5% and ADP FP counter 4.3%.
`O=C(CC1N=C2c3ccccc3N=C(SCc3ccc(Cl)cc3)N2C1=O)NCc1ccco1` (stereo not given) gave L3MBTL1 block -5.9%, APE1 inh 13.2%, RECQ1 inh-1 inconclusive, BLM helicase inh -13.6%, JMJD2E inh inconclusive, TDP1 block 2.8% and RECQ1 inh-2 inconclusive.
`COC(=O)c1ccc(NC(=O)C(=O)NCCc2sc(-c3cccc(F)c3)nc2C)cc1` gave BLM helicase inh -1.2% and TDP1 block 0.6%.
Screening COc1ccc(-n2c(O)c(/C=N/NS(=O)(=O)c3ccc(C)cc3)c3ccccc3c2=O)cc1OC returned L3MBTL1 block -8.0%, APE1 inh 2.7%, RECQ1 inh-1 10µM*, BLM helicase inh -4.0%, JMJD2E inh inconclusive, TDP1 block 7.7% and RECQ1 inh-2 inconclusive.
Screening Cc1cc(N2CCOCC2)ccc1/C=C1/SC(=O)NC1=O returned APE1 inh 2.0%, RECQ1 inh-1 -6.8%, BLM helicase inh -7.2%, JMJD2E inh -10.8% and TDP1 block -1.2%.
For CC(C)(Oc1ccc(Cl)cc1)C(=O)NC1=NN(c2ccccc2)C(=O)C1 the results were L3MBTL1 block -6.3%, APE1 inh 10.0%, RECQ1 inh-1 inconclusive, BLM helicase inh -6.4%, JMJD2E inh -4.8%, TDP1 block 8.2% and RECQ1 inh-2 -19.8%.
`NC(=O)c1ccccc1NC(=O)Cn1nc(Cc2cccnc2)c2ccccc2c1=O` gave BLM helicase inh -2.4% and TDP1 block 6.4%.
Screening Cc1nc(/N=C(\N)NC(=O)c2ccccc2)nc2ccccc12 returned L3MBTL1 block 0.8%, APE1 inh 2.7%, RECQ1 inh-1 -9.0%, BLM helicase inh 3.1%, JMJD2E inh -27.4% and TDP1 block 3.2%.
Screening COc1ccc2cc(C(=O)N/N=C/c3sc4ccccc4c3O)ccc2c1 returned L3MBTL1 block -9.6%, APE1 inh -4.0%, RECQ1 inh-1 -16.5%, BLM helicase inh -5.3%, JMJD2E inh inconclusive and TDP1 block 8.1%.
CCCOC(=O)CSc1nnc(-c2ccccc2)o1 was read as BLM helicase inh -2.1% and TDP1 block -1.9%.
Screening COc1ccc(NS(=O)(=O)c2ccc(O)c(NC(=O)c3ccc(S(=O)(=O)N4CCCCCC4)cc3)c2)cc1 returned L3MBTL1 block 7.1%, APE1 inh 3.1%, RECQ1 inh-1 6.3%, BLM helicase inh -18.8%, JMJD2E inh 13.7%, TDP1 block 3.5%, RECQ1 conf -13.5% and ADP FP counter 10.2%.
COc1ccccc1/C=C/C=c1\sc2nc(=O)c(Cc3ccccc3)nn2c1=O was read as APE1 inh inconclusive, RECQ1 inh-1 inconclusive, BLM helicase inh inconclusive, JMJD2E inh inconclusive and RECQ1 inh-2 inconclusive.
For O=C(CN1CCN(c2ccc(O)cc2)CC1)Nc1cc(S(=O)(=O)N2CCCCC2)ccc1Cl the results were L3MBTL1 block -4.0%, APE1 inh -11.2%, RECQ1 inh-1 -9.3%, BLM helicase inh -7.5%, JMJD2E inh -10.2% and TDP1 block 5.3%.
Screening O=C1c2cccc3cc([N+](=O)[O-])cc(c23)C(=O)N1CCN1CCCC1 returned APE1 inh inconclusive, RECQ1 inh-1 inconclusive, BLM helicase inh 108.3%, JMJD2E inh inconclusive, TDP1 block -1.3% and RECQ1 inh-2 25.1µM*.
Screening COc1ccc(S(=O)(=O)N2CN(Cc3ccco3)c3nc4ccccc4nc32)cc1 returned APE1 inh 2.1%, RECQ1 inh-1 35.5µM*, BLM helicase inh -13.4%, JMJD2E inh inconclusive, TDP1 block 6.8% and RECQ1 inh-2 inconclusive.
Screening COc1ccc(C(=O)Nc2ccc(S(=O)(=O)N3CCCC3)cc2)cc1 returned L3MBTL1 block -3.9%, APE1 inh -7.9%, RECQ1 inh-1 inactive, BLM helicase inh -4.1%, JMJD2E inh -6.0% and TDP1 block -0.6%.
